# Measurements reported in the supplement of paper PMC11865577.
# Experiments:
# Assay in all cases: normalised indicator fluorescence (fraction of RNA + indicator signal without compound); higher = less displacement of indicator (weaker competition)
# Details in all cases: compound concentration: 5 uM, 30 min
# [1] = system: SARS-CoV-2 low-rank motif (SARS-low)
# Method in brief: (§1)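 For the displacement screen, RNA and a TO-PRO-1 or TO-PRO-3 indicator were held in 20 mM phosphate pH 7.0 with 20 mM NaCl and 80 mM KCl in 96-well plates. After adding 0.25 μL of each 1 mM DMSO stock (about 5 uM final) and waiting 30 min, fluorescence was measured on an Infinite 200 PRO with excitation at 485 or 620 nm. Each value is the mean of two independent experiments, expressed as blank-subtracted indicator fluorescence relative to the no-compound RNA-plus-indicator signal.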
# hsa-mir-191 loop = system: hsa-mir-191 loop
# Method in brief: as §1
# hsa-mir-21 loop = system: hsa-mir-21 loop
# Method in brief: as §1
# hsa-mir-221 loop = system: hsa-mir-221 loop
# Method in brief: as §1
# hsa-mir-374a loop = system: hsa-mir-374a loop
# Method in brief: as §1
# hsa-mir-6850 loop = system: hsa-mir-6850 loop
# Method in brief: as §1
# [2] = indicator: TO-PRO-1 0.1 uM, RNA concentration: 0.1 uM
# [3] = indicator: TO-PRO-3 0.5 uM, RNA concentration: 0.5 uM
structure (smiles),measurement,setting,value
O=c1ncn2nc(Sc3ccc(F)cc3F)ccc2c1-c1c(Cl)cccc1Cl [Neflamapimod],normalised indicator fluorescence,[1]; [2],1.2
same,normalised indicator fluorescence,[1]; [3],1.17
O=C1CCc2ccccc2C1 [Beta-Tetralone],normalised indicator fluorescence,[1]; [2],1.19
same,normalised indicator fluorescence,[1]; [3],1.2
O=C(/C=C/C=C/c1ccc2c(c1)OCO2)N1CCCCC1 [Piperine],normalised indicator fluorescence,[1]; [2],1.02
same,normalised indicator fluorescence,[1]; [3],1.15
O=C1c2c(O)cc(O)cc2OC(c2ccc(O)c(O)c2)C1O (centres undefined) [Taxifolin],normalised indicator fluorescence,[1]; [2],1.25
same,normalised indicator fluorescence,[1]; [3],1.31
Cc1cc(NC(=O)c2cccc(NC(=O)/C=C/CN(C)C)c2)ccc1Nc1nccc(-c2cccnc2)n1,normalised indicator fluorescence,[1]; [2],0.999
same,normalised indicator fluorescence,[1]; [3],1.14
COc1nc(-c2ccc3c(c2)OCO3)n(-c2ccc(NC(=O)CSc3ccccc3)cc2)n1 [SecinH3],normalised indicator fluorescence,[1]; [2],1.55
same,normalised indicator fluorescence,[1]; [3],0.816
C[C@H]1[C@H](C)CC[C@]2(C(=O)O[C@@H]3O[C@H](CO[C@@H]4O[C@H](CO)[C@@H](O[C@@H]5O[C@H](C)[C@H](O)[C@@H](O)[C@H]5O)[C@H](O)[C@H]4O)[C@@H](O)[C@H](O)[C@H]3O)CC[C@]3(C)C(=CC[C@@H]4[C@@]5(C)C[C@@H](O)[C@H](O)[C@@](C)(CO)[C@@H]5CC[C@]43C)[C@H]12 [Asiaticoside],normalised indicator fluorescence,[1]; [2],1.05
same,normalised indicator fluorescence,[1]; [3],1.3
COc1c(C)cnc(Cn2cnc3c(Cl)nc(N)nc32)c1C,normalised indicator fluorescence,[1]; [2],1.13
same,normalised indicator fluorescence,[1]; [3],1.17
Cc1oncc1C(=O)Nc1ccc(C(F)(F)F)cc1 [Leflunomide],normalised indicator fluorescence,[1]; [2],1.07
same,normalised indicator fluorescence,[1]; [3],1.12
C[C@H](CCC(=O)NCCS(=O)(=O)O)[C@H]1CC[C@H]2[C@@H]3[C@@H](O)C[C@@H]4C[C@H](O)CC[C@]4(C)[C@H]3CC[C@]12C [Tauroursodeoxycholic Acid],normalised indicator fluorescence,[1]; [2],1.21
same,normalised indicator fluorescence,[1]; [3],1.52
CC1(C)OC(=O)C=C[C@]2(C)[C@H]3CC[C@@]4(C)[C@H](c5ccoc5)OC(=O)[C@H]5O[C@]54[C@]3(C)C(=O)C[C@@H]12 [Obacunone],normalised indicator fluorescence,[1]; [2],1.14
same,normalised indicator fluorescence,[1]; [3],0.991
NC(=O)c1ccccc1Nc1ccnc(Nc2cccc(O)c2)n1,normalised indicator fluorescence,[1]; [2],1.1
same,normalised indicator fluorescence,[1]; [3],1.06
COc1ccc2c(c[n+](C)c3c4cc5c(cc4ccc23)OCO5)c1OC [Chelerythrine chloride],normalised indicator fluorescence,hsa-mir-191 loop; [2],0.626
same,normalised indicator fluorescence,hsa-mir-191 loop; [3],0.656
same,normalised indicator fluorescence,hsa-mir-21 loop; [2],0.586
same,normalised indicator fluorescence,hsa-mir-21 loop; [3],0.724
same,normalised indicator fluorescence,hsa-mir-221 loop; [2],0.568
same,normalised indicator fluorescence,hsa-mir-221 loop; [3],0.592
same,normalised indicator fluorescence,hsa-mir-374a loop; [2],1.01
same,normalised indicator fluorescence,hsa-mir-374a loop; [3],1.02
same,normalised indicator fluorescence,hsa-mir-6850 loop; [2],0.335
same,normalised indicator fluorescence,hsa-mir-6850 loop; [3],0.494
CC1=CC(=O)c2c(O)cccc2C1=O [Plumbagin],normalised indicator fluorescence,hsa-mir-191 loop; [2],1.02
same,normalised indicator fluorescence,hsa-mir-191 loop; [3],1.01
same,normalised indicator fluorescence,hsa-mir-21 loop; [2],0.979
same,normalised indicator fluorescence,hsa-mir-21 loop; [3],0.979
same,normalised indicator fluorescence,hsa-mir-221 loop; [2],1.02
same,normalised indicator fluorescence,hsa-mir-221 loop; [3],1.05
same,normalised indicator fluorescence,hsa-mir-374a loop; [2],1.17
same,normalised indicator fluorescence,hsa-mir-374a loop; [3],1.15
same,normalised indicator fluorescence,hsa-mir-6850 loop; [2],0.922
same,normalised indicator fluorescence,hsa-mir-6850 loop; [3],1.01
